Results filed as inconclusive are left out. Activity calls are given as the source filed them. Unless noted, calls come from the whole dose curve; as a rule, active = well fitted curve in the direction sought with a large enough effect in the repeat runs; inconclusive = weak or mixed curves; inactive = no such curve, though single readings can be large; an effect the other way counts as inactive or inconclusive.
What was measured:
[1] = qHTS assay to identify small molecule antagonists of the sonic hedgehog signaling (Shh) pathway (AID 1259369; calls by dose curve; note: nearly all actives have a fitted effect of over 45% in size)
Method in brief: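 3T3Gli1-Luc, conditioned-medium-stimulated, 24hr cpd, 37C/5% CO2; Gli1-driven firefly Luc luminescence after 30min RT with luciferase reagent. Cells plated 4hr before cpd.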

[2] = biological target: Estrogen receptor beta (Homo sapiens) (UniProt Q92731); test: qHTS assay to identify small molecule agonists of the estrogen receptor beta (ER-beta) signaling pathway (AID 1259377; active = well fitted activation curve with a large enough effect in the signal ratio in the repeat runs, not every such curve was filed as active; the % refers to the signal ratio)
Chain of Estrogen receptor beta (Homo sapiens) (Q92731 whole entry, looked up): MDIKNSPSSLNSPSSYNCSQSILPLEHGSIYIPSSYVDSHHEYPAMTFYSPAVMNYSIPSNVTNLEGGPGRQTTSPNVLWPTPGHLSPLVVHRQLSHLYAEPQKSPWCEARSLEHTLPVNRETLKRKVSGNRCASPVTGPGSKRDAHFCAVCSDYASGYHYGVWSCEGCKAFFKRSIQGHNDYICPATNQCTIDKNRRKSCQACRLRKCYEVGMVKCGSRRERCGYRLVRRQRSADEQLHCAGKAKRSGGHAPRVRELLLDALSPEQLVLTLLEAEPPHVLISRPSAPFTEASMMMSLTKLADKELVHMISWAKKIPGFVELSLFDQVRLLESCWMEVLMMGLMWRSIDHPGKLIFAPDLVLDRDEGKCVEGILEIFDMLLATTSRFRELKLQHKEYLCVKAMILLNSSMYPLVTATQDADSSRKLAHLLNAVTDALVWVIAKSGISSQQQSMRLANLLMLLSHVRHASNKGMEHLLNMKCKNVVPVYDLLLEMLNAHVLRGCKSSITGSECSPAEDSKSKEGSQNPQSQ
Method in brief: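 HEK293T ER-beta-UAS-bla; 2% charcoal-stripped FBS; cells pre-incubated 6 hr, compound 16 hr, 37C/5% CO2; LiveBLAzer B/G FRET substrate 2 h RT; fluorescence intensity read.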

[3] = biological target: Estrogen receptor beta (Homo sapiens) (UniProt Q92731); test: qHTS assay to identify small molecule antagonists of the estrogen receptor beta (ER-beta) signaling pathway (AID 1259378; active = well fitted inhibition curve with a large enough effect in the signal ratio in the repeat runs, not every such curve was filed as active; the % refers to the signal ratio)
Method in brief: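 ER-beta-UAS-bla HEK293T (GripTite) cells in 2% charcoal-stripped FBS medium were preincubated 6 hr at 37C, dosed with compound, then stimulated with 1 nM E2 (final) for 16 hr; beta-lactamase reporter read by B/G FRET fluorescence after 2 hr substrate loading.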

[4] = qHTS assay to identify small molecule agonists of the androgen receptor (AR) signaling pathway in the presence of an antagonist - cell viability counter screen (AID 1259379);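 note: MDA-kb2 human breast cancer cells carrying an MMTV luciferase reporter; series mostly up to about 92 µM; nearly all actives have a fitted effect of over 25% in size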
Method in brief: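 Cells: MDA-kb2 (MMTV-luc, AR and GR elements), 3,000/well, 5 hr settle. Added: nilutamide 3.0uM final, then compounds (15 conc.). Incubation: 16 hr, 37C, no CO2. Read-out: CellTiter-Fluor, 1 hr, fluorescence.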

[5] = qHTS assay to identify small molecule agonists of the estrogen receptor beta (ER-beta) signaling pathway - cell viability counter screen (AID 1259380); note: nearly all actives have a fitted effect of over 30% in size
Method in brief: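 HEK293T ER-beta-UAS-bla; 2% CS-FBS; 6 hr pre-plate, 16 hr cpd at 37C/5% CO2; LiveBLAzer read first, then CellTiter-Glo 30 min RT, luminescence.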

[6] = biological target: Androgen receptor (Homo sapiens) (UniProt P10275); test: qHTS assay to identify small molecule agonists of the androgen receptor (AR) signaling pathway in the presence of an antagonist (AID 1259381; calls by dose curve; note: nearly all actives have a fitted effect of over 15% in size)
Chain of Androgen receptor (Homo sapiens) (P10275 whole entry, looked up): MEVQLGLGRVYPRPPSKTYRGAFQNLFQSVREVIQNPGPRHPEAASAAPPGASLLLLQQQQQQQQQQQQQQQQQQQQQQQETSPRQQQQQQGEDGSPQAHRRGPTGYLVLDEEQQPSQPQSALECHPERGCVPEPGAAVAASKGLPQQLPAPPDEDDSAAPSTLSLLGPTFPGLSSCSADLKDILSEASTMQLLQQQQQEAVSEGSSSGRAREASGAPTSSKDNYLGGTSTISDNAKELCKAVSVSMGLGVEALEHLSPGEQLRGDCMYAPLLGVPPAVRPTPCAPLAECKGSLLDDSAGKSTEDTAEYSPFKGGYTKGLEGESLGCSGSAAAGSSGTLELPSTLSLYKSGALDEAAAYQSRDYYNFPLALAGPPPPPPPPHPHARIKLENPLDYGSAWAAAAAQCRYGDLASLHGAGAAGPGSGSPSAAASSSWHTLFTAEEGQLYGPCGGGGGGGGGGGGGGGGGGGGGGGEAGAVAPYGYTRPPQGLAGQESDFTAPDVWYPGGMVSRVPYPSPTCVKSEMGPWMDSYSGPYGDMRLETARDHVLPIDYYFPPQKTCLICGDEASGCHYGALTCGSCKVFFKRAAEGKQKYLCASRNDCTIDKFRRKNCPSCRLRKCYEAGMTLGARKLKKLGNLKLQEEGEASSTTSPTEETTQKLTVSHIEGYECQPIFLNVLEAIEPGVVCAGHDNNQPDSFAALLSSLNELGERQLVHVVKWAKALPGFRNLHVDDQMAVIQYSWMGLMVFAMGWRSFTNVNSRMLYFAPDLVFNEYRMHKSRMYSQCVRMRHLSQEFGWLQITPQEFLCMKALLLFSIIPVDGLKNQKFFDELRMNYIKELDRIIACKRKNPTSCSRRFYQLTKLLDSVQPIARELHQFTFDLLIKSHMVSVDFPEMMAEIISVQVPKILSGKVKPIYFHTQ
Method in brief: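 MDA-kb2 cells, 3,000/well, rested 5hr at 37C/0% CO2 → nilutamide 3.0uM final or buffer → compounds, 15 conc. → 16hr at 37C → ONE-Glo, 30min RT → luminescence.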

[7] = qHTS assay to identify small molecule antagonists of the estrogen receptor beta (ER-beta) signaling pathway - cell viability counter screen (AID 1259382); note: series mostly up to about 92 µM; nearly all actives have a fitted effect of over 55% in size
Method in brief: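 Cells: ER-beta-UAS-bla HEK293T, 2,000/well, 2% CS-FBS, 6 hr settle. Cpd + E2 (1nM final), 16 hr, 37C/5% CO2. Bla FRET substrate 2 hr RT, then CellTiter-Glo 30 min RT, luminescence.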

[8] = qHTS assay to identify small molecule agonists or antagonists of the thyroid stimulating hormone receptor (TSHR) signaling pathway - wild type cell line counter screen (AID 1259384; calls by dose curve)
Method in brief: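 Wild-type HEK293 cells were plated 18 h at 37 C/5% CO2, pin-dosed with compound plus Ro20-1724 medium, held 30 min at room temperature, then given cAMP-d2 and anti-cAMP-cryptate; fluorescence was read after 1 h. Fifteen concentrations, triplicate.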

[9] = biological target: Thyrotropin receptor (Homo sapiens) (UniProt P16473); test: qHTS assay to identify small molecule antagonists of the thyroid stimulating hormone receptor (TSHR) signaling pathway (AID 1259385; calls by dose curve; note: nearly all actives have a fitted effect of over 20% in size)
Chain of Thyrotropin receptor (Homo sapiens) (P16473 whole entry, looked up): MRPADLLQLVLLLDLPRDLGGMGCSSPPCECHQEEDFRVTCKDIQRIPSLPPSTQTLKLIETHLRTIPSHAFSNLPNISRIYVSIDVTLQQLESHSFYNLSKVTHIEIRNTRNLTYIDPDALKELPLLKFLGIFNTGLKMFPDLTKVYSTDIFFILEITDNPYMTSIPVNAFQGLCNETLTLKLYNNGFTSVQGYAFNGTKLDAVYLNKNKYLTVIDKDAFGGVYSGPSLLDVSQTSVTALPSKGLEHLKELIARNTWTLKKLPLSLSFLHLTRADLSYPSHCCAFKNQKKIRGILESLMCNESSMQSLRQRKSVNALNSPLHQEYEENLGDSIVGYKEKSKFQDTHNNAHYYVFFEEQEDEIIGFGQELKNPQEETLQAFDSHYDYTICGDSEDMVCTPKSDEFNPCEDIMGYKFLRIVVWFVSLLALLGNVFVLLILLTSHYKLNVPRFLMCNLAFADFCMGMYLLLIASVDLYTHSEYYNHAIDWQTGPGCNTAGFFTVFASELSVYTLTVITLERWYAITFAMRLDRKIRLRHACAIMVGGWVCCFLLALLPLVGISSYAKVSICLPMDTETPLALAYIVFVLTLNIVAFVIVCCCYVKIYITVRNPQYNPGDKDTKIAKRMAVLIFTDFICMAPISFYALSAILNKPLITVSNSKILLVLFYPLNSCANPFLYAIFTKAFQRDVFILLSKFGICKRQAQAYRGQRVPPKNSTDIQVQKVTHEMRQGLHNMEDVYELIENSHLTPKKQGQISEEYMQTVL
Method in brief: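 TSHR-HEK293 cells were plated and held 18 h at 37C/5% CO2, then given compound plus Ro20-1724 and stimulated with TSH at 1.5 ng/mL final. After 30 min at room temperature, cAMP was detected with cAMP-d2/anti-cAMP-cryptate (1 h) by fluorescence.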

[10] = qHTS assay to identify small molecule agonists of the estrogen receptor alpha (ER-alpha) signaling pathway in the presence of an antagonist - cell viability counter screen (AID 1259386);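 note: series mostly up to about 92 µM; cells exposed to compounds for 22 h at 37 °C before the viability read; nearly all actives have a fitted effect of over 30% in size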
Method in brief: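 VM7Luc4E2, stripped-serum pre-culture 5 d; 24hr plating; +ICI-182,780 10.0nM final; cpds 15 conc, 22hr, 37C/5% CO2; CellTiter-Fluor added at 21hr, fluorescence 1hr later.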

[11] = biological target: Progesterone receptor (Homo sapiens) (UniProt P06401); test: qHTS assay to identify small molecule agonists of the progesterone receptor (PR) signaling pathway (AID 1346784; calls by dose curve; note: nearly all actives have a fitted effect of over 30% in size)
Chain of Progesterone receptor (Homo sapiens) (P06401 whole entry, looked up): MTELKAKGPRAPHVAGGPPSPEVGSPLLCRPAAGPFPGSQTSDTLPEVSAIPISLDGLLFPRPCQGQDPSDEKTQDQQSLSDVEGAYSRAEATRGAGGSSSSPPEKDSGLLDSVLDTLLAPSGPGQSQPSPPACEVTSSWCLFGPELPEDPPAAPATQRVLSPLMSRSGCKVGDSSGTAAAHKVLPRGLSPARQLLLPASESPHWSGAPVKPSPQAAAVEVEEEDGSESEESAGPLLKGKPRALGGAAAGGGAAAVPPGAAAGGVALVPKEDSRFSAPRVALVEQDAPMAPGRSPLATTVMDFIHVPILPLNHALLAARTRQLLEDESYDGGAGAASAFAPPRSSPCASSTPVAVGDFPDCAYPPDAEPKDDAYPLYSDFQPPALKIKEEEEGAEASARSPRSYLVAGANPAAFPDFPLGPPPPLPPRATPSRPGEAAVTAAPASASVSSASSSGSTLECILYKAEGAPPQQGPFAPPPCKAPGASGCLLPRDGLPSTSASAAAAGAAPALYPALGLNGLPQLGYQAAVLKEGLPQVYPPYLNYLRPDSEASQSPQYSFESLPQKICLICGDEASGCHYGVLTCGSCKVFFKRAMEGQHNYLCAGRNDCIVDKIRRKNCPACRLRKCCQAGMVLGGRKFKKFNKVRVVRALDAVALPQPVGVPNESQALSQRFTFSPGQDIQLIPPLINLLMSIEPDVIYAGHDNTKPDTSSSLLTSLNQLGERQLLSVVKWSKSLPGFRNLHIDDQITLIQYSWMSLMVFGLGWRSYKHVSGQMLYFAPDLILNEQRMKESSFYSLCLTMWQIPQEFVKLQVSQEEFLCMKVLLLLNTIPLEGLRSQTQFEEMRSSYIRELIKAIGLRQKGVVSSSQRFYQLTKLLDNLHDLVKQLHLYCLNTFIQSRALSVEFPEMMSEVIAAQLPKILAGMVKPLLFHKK
Method in brief: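 Beta-lactamase reporter read-out: after 16 hr compound treatment at 37C and a further 2 hr at room temperature with LiveBLAzer B/G FRET substrate, fluorescence was measured in PR-UAS-bla HEK 293T cells grown in 2% charcoal-stripped serum.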

[12] = biological target: Progesterone receptor (Homo sapiens) (UniProt P06401); test: qHTS assay to identify small molecule antagonists of the progesterone receptor (PR) signaling pathway (AID 1346795; active = well fitted inhibition curve with a large enough effect in the signal ratio in the repeat runs, not every such curve was filed as active; the % refers to the signal ratio)
Method in brief: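 Read-out is fluorescence from the LiveBLAzer B/G FRET substrate, cleaved by a UAS-controlled beta-lactamase in PR-UAS-bla HEK293T cells after 16 hr exposure to compound plus 1 nM promegestone (final), followed by 2 hr at room temperature.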

[13] = qHTS assay to identify small molecule antagonists of the progesterone receptor (PR) signaling pathway - cell viability counter screen (AID 1346798);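 note: HEK293T PR-UAS-bla cells stimulated with the agonist R5020; series mostly up to about 92 µM; nearly all actives have a fitted effect of over 50% in size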
Method in brief: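 HEK293T PR-UAS-bla, 2% charcoal-stripped FBS; 4 hr pre-plate; cpd + R5020, 16 h 37C; LiveBLAzer read first; then CellTiter-Glo 30 min RT, luminescence.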

[14] = qHTS assay to identify small molecule agonists of the progesterone receptor (PR) signaling pathway - cell viability counter screen (AID 1346799; calls by dose curve; note: nearly all actives have a fitted effect of over 45% in size)
Method in brief: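 Luminescence from CellTiter-Glo, added after the beta-lactamase FRET read in the same wells, gave cytotoxicity in PR-UAS-bla HEK293T cells treated with compounds for 16 hr at 37C.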

[15] = qHTS assay to identify small molecule antagonists of the TGF-beta/Smad signaling pathway - cell viability counter screen (AID 1346824); note: nearly all actives have a fitted effect of over 50% in size
Method in brief: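 SBE-bla HEK 293T cells were plated overnight at 37 C, then given compounds in DMSO plus TGF-beta1 (added as 0.25 ng/mL solution) for 5 hr. After the bla read, CellTiter-Glo was added to the same wells and luminescence read after 30 min at room temperature.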

[16] = qHTS assay to identify small molecule agonists of the TGF-beta/Smad signaling pathway - cell viability counter screen (AID 1346829); note: top concentration of the series differs between compounds; nearly all actives have a fitted effect of over 45% in size
Method in brief: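 HEK 293T SBE-bla line, 5 hr compound exposure at 37 C, multiplexed CellTiter-Glo viability read by luminescence.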

[17] = qHTS assay to identify small molecule agonists of the TGF-beta/Smad signaling pathway (AID 1346859; active = well fitted activation curve with a large enough effect in the signal ratio in the repeat runs, not every such curve was filed as active; the % refers to the signal ratio; note: series mostly up to about 77 µM)
Method in brief: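 SBE-bla HEK 293T, 4,000 cells/well, plated o/n; cpd in DMSO, 5 hr, 37 C/5% CO2; B/G FRET substrate 2 hr RT; ex 405, em 460/530 nm.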

[18] = biological target: Thyrotropin-releasing hormone receptor (Homo sapiens) (UniProt P34981); test: qHTS assay to identify small molecule antagonists of the thyrotropin-releasing hormone receptor (TRHR) signaling pathway (AID 1346877; active = well fitted inhibition curve with a large enough effect in the repeat runs, not every such curve was filed as active; note: series mostly up to about 51 µM)
Chain of Thyrotropin-releasing hormone receptor (Homo sapiens) (P34981 whole entry, looked up): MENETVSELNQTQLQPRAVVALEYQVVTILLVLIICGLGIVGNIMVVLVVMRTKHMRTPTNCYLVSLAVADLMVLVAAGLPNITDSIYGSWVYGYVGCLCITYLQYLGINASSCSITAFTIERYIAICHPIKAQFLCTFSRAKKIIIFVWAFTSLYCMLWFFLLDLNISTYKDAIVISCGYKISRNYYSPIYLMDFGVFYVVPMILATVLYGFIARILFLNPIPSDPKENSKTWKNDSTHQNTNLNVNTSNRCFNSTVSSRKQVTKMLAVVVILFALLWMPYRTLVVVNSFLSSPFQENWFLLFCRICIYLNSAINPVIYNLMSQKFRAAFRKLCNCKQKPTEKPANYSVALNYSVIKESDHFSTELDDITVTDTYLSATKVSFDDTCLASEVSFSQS
Method in brief: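 Intracellular calcium fluorescence, read kinetically every second over 3 min, reports TRH-evoked signalling in HEK293 cells carrying TRHR. Test compounds were added 5 min ahead of a 1 nM TRH challenge.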

[19] = biological target: Thyrotropin-releasing hormone receptor (Homo sapiens) (UniProt P34981); test: qHTS assay to identify small molecule agonists of the thyrotropin-releasing hormone receptor (TRHR) signaling pathway (AID 1346891; calls by dose curve; note: series mostly up to about 58 µM)
Method in brief: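 Intracellular calcium rise, read as fluorescence every second for 3 min, served as the agonist signal in dye-loaded HEK293 cells expressing TRHR; each compound ran at 15 concentrations in triplicate.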

[20] = biological target: Estrogen receptor (Homo sapiens) (UniProt P03372); test: qHTS assay to identify small molecule agonists of the estrogen receptor alpha (ER-alpha) signaling pathway in the presence of an antagonist (AID 1259383; calls by dose curve; note: top concentration of the series differs between compounds; nearly all actives have a fitted effect of over 15% in size)
Chain of Estrogen receptor (Homo sapiens) (P03372 whole entry, looked up): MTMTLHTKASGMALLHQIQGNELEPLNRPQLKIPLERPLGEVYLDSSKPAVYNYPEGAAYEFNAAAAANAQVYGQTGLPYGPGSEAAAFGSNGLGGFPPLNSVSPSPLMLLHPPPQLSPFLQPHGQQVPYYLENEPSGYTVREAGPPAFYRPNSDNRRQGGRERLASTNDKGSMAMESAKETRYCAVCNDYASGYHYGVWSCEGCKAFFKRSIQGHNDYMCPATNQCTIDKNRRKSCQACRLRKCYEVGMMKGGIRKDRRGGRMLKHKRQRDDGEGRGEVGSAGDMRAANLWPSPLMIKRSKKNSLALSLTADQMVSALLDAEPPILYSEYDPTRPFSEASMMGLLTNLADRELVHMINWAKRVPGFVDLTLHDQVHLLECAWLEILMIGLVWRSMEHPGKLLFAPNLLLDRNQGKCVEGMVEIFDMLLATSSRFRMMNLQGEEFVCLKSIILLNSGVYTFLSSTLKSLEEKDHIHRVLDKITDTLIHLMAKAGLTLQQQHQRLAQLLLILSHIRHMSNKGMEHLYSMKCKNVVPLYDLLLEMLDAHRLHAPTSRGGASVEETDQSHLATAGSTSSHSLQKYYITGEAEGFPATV
Method in brief: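 VM7Luc4E2, endog. ER-alpha + 4×ERE-luc; charcoal-stripped FBS, phenol red-free, 5 d; 24hr plating; +10.0nM ICI-182,780 (final); cpds 15 conc, 22hr, 37C/5% CO2; ONE-Glo luminescence.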

Measured: Potency

CN(C)N
not listed: [20]
inactive: all other assays above

C[N+](C)(C)CCOC(=O)C(O)(c1ccccc1)c1ccccc1
not listed: [6] | [8] | [9] | [11] | [20]
inactive: all other assays above

CCCCOC(=O)CCC(=O)OCCCC
not listed: [5] | [6] | [20]
inactive: all other assays above

OCCCl
inactive: [1] | [2] | [3] | [4] | [5] | [7] | [11] | [12] | [14] | [15] | [16]

COC(=O)C1(O)c2ccccc2-c2ccccc21
not listed: [3] | [11] | [12] | [13]
inactive: all other assays above

COc1cc(CC#N)cc(OC)c1OC
not listed: [3]
inactive: all other assays above

O=S(=O)(Cl)Cl
not listed: [6] | [8] | [12]
inactive: all other assays above

Cc1cnc(C2=NC(C)(C(C)C)C(=O)N2)c(C(=O)O)c1 (stereo not drawn)
not listed: [11]
inactive: all other assays above

Source: PubChem BioAssay (Tox21)
